Binding signal data for one sequence are collected here from PMC7862700, “An all-to-all approach to the identification of sequence-specific readers for epigenetic DNA modifications on cytosine”.

What all share (test): DAPPL (digital affinity profiling via proximity ligation, sequencing); 10 mM Tris-HCl pH 7.5, 50 mM NaCl, 1 mM DTT, 4% glycerol, room temperature, 30 min; GST-TFs on glutathione beads, 16-mer random dsDNA library, 0.1% formaldehyde crosslink after washing; high values mean tight binding
The target of one assay is T1, FLI1 (Homo sapiens, UniProt Q01543 1-452).
T1 sequence: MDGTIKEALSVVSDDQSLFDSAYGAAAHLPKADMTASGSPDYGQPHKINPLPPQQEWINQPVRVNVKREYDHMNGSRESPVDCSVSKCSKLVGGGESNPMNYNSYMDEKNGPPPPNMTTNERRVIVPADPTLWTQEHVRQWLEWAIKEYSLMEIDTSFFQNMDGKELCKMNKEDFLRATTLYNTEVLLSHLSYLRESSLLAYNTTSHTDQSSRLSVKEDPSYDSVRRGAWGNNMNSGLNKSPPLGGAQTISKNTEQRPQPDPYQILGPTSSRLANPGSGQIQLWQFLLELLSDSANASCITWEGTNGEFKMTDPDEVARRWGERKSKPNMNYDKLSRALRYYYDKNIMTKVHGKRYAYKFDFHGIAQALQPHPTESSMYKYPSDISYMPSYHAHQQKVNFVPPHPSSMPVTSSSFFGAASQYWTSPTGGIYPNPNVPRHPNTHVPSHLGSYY
The following applies: protein: recombinant; tags: N-terminal GST; dsDNA, one strand shown. The method in brief: (§1)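 Pools were built from human transcription factors expressed in yeast as GST fusions, captured on glutathione beads and DNA-barcoded, along with a tag-only sample. Incubation with 200 nmole of a 16-mer random double-stranded DNA library lasted 30 min at room temperature in Tris/NaCl/DTT/glycerol buffer, and was followed by washing, 0.1% formaldehyde crosslinking, proximity ligation, PCR amplification and Illumina NextSeq500 sequencing. Binding signal is the quotient of each hexamer's read frequency for a factor and its frequency for the tag-only sample.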

Another assay has as its target T2, ELK1 (Homo sapiens, UniProt P19419 1-428).
T2 sequence: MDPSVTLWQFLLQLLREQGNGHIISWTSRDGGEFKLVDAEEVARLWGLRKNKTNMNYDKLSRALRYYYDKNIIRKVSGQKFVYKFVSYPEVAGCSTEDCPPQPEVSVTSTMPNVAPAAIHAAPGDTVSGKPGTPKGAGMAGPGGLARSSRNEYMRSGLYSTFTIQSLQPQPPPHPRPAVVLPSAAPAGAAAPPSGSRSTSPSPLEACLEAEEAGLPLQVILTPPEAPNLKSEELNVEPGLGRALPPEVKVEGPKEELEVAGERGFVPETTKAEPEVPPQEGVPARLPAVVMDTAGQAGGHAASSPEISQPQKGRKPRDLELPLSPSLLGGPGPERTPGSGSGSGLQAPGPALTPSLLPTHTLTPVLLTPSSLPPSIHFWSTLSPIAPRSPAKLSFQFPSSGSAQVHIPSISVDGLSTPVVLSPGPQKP
The following applies: protein: recombinant; tags: N-terminal GST; dsDNA, one strand shown. Summed up: as §1

The target in another assay is T3, GABPA (Homo sapiens, UniProt Q06546 1-454).
T3 sequence: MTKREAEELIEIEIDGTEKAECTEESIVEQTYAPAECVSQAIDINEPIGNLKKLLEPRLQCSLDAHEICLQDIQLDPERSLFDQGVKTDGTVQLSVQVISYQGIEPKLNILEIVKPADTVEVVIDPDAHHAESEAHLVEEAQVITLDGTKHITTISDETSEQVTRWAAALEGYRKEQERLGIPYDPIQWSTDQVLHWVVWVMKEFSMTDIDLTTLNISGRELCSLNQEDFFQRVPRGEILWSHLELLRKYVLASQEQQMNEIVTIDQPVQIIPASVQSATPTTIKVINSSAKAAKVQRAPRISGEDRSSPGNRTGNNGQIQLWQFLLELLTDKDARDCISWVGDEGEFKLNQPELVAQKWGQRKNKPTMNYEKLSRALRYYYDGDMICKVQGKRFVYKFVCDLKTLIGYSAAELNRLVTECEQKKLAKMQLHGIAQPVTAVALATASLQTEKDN
The following applies: protein: recombinant; tags: N-terminal GST; dsDNA, one strand shown. Summed up: as §1

For a further assay, the target named is T4, ERG (Homo sapiens, UniProt P11308 1-479).
T4 sequence: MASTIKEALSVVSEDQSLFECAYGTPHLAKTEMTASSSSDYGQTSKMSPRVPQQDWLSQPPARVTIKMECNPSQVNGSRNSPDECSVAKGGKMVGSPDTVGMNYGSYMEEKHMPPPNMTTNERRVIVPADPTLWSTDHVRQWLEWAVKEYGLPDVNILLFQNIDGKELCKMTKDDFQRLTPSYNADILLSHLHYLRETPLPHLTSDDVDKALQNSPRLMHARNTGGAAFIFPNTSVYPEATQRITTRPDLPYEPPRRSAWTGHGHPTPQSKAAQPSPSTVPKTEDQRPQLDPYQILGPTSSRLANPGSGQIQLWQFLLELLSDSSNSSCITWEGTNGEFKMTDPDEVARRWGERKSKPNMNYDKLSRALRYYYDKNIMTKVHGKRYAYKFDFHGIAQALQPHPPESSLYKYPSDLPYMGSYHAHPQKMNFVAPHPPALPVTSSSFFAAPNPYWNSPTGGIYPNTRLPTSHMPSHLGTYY
The following applies: protein: recombinant; tags: N-terminal GST; dsDNA, one strand shown. The method in brief: as §1

A further assay concerns the target ELF1 (Homo sapiens, UniProt P32519 1-619). The settings on record: protein: recombinant; tags: N-terminal GST; dsDNA, one strand shown. Summed up:
as §1

Another assay deals with T5, EHF (Homo sapiens, UniProt Q9NZC4 1-300).
T5 sequence: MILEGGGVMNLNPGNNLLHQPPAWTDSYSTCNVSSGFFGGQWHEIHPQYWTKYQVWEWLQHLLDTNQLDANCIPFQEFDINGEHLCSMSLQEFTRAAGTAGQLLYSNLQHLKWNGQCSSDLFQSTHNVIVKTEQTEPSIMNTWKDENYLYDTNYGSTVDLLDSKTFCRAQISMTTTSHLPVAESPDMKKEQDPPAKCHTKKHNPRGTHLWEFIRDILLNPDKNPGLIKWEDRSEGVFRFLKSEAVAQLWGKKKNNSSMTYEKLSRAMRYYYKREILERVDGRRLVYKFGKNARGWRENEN
The following applies: protein: recombinant; tags: N-terminal GST; dsDNA, one strand shown. Summed up: as §1

The target in the next assay is SPI1 (Homo sapiens, UniProt P17947 1-270). The following applies: protein: recombinant; tags: N-terminal GST; dsDNA, one strand shown. Summed up:
as §1

The next assay has as its target SPIB (Homo sapiens, UniProt Q01892 1-262). The following applies: protein: recombinant; tags: N-terminal GST; dsDNA, one strand shown. The method in brief: as §1
The next assay deals with T6, ELK3 (Homo sapiens, UniProt P41970 1-407).
T6 sequence: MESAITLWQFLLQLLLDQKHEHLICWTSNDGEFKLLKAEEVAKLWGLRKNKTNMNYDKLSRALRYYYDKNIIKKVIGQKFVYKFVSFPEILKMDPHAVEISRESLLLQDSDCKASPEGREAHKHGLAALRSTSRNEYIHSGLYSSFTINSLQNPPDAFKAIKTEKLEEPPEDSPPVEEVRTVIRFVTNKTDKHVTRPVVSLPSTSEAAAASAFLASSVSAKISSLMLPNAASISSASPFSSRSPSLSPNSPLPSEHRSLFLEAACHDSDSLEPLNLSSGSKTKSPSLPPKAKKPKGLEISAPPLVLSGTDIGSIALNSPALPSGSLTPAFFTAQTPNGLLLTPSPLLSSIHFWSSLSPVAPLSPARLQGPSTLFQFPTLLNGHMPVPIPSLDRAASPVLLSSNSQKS
The following applies: protein: recombinant; tags: N-terminal GST; dsDNA, one strand shown. The method in brief: as §1

In a further assay the target is T7, FEV (Homo sapiens, UniProt Q99581 1-238).
T7 sequence: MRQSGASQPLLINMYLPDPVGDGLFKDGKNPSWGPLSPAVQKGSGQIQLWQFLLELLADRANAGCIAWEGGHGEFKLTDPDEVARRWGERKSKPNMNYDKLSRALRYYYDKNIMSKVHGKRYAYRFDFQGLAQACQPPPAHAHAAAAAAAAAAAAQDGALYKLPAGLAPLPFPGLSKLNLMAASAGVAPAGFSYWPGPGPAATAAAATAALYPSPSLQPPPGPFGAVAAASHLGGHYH
The settings on record: protein: recombinant; tags: N-terminal GST; dsDNA, one strand shown. The method in brief:
as §1

The target in the next assay is ETV5 (Homo sapiens, UniProt P41161 1-510). The settings on record: protein: recombinant; tags: N-terminal GST; dsDNA, one strand shown. The method in brief:
as §1

The next assay has as its target HSF1 (Homo sapiens, UniProt Q00613 1-529). The following applies: protein: recombinant; tags: N-terminal GST; chain copies: 3; dsDNA, one strand shown. The method in brief: as §1
The next assay addresses T8, SPIC (Homo sapiens, UniProt Q8N5J4 1-248).
T8 sequence: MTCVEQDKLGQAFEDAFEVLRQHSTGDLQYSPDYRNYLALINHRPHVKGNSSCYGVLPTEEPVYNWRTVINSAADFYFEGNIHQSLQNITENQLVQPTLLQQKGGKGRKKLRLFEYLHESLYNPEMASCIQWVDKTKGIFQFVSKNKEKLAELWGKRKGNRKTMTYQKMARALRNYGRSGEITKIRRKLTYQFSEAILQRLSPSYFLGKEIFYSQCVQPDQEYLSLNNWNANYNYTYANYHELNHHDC
The settings on record: protein: recombinant; tags: N-terminal GST; dsDNA, one strand shown. Summed up: as §1

In the next assay the target is ELF4 (Homo sapiens, UniProt Q99607 1-663). The settings on record: protein: recombinant; tags: N-terminal GST; dsDNA, one strand shown. Summed up: as §1
In a further assay the target is T9, ELK4 (Homo sapiens, UniProt P28324-2 1-405).
T9 sequence: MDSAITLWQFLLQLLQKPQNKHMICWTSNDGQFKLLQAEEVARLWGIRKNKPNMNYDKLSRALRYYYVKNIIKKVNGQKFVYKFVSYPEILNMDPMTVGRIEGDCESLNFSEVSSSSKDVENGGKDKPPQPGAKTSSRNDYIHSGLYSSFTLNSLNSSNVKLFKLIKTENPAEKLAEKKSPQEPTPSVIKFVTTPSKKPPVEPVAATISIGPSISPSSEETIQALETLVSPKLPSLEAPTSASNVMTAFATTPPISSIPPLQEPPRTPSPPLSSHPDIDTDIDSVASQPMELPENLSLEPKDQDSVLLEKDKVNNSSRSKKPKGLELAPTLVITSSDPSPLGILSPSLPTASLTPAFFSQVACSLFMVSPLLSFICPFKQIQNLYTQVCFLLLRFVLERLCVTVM
The following applies: protein: recombinant; tags: N-terminal GST; dsDNA, one strand shown. The method in brief:
as §1

The next assay addresses T10, ETV2 (Homo sapiens, UniProt O00321 1-342).
T10 sequence: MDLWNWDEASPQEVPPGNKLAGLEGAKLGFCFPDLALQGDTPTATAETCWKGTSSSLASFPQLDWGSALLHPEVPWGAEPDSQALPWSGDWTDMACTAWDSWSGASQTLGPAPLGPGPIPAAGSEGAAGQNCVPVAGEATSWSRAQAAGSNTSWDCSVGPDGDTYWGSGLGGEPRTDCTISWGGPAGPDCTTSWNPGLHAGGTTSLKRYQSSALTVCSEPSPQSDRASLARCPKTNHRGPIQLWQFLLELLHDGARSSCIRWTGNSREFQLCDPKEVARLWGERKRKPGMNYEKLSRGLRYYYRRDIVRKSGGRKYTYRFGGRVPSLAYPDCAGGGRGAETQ
The following applies: protein: recombinant; tags: N-terminal GST; dsDNA, one strand shown. The method in brief: as §1

Another assay deals with T11, ELF3 (Homo sapiens, UniProt P78545 1-371).
T11 sequence: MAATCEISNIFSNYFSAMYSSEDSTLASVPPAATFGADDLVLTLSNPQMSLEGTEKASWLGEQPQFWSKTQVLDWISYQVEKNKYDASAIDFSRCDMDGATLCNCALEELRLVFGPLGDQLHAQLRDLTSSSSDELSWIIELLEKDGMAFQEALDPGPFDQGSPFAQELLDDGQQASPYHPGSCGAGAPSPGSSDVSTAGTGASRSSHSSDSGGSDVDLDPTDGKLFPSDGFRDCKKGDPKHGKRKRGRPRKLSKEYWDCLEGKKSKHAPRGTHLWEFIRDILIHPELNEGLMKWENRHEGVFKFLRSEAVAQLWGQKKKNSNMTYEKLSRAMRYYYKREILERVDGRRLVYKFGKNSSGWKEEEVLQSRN
The settings on record: protein: recombinant; tags: N-terminal GST; dsDNA, one strand shown. The method in brief: as §1

In the next assay the target is CRX (Homo sapiens, UniProt O43186 1-299). The following applies: protein: recombinant; tags: N-terminal GST; dsDNA, one strand shown. The method in brief:
as §1

In the next assay the target is ETV1 (Homo sapiens, UniProt P50549 1-477). The settings on record: protein: recombinant; tags: N-terminal GST; dsDNA, one strand shown. Summed up: as §1
ETV1, sequence (P50549 whole entry): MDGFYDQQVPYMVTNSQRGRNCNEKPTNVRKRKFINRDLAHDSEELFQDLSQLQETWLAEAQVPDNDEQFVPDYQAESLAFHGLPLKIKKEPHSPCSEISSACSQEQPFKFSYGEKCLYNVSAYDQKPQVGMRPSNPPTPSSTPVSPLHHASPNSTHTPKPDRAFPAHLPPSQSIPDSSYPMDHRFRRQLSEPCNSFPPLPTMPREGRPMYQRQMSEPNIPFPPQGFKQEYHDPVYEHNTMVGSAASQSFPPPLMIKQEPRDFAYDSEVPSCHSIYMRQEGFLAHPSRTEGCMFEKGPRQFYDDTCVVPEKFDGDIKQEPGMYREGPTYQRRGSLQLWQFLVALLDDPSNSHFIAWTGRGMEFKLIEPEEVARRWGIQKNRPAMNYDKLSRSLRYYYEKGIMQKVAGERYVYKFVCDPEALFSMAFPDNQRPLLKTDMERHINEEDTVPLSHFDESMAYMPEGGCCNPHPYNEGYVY

ELF1, sequence (P32519 whole entry): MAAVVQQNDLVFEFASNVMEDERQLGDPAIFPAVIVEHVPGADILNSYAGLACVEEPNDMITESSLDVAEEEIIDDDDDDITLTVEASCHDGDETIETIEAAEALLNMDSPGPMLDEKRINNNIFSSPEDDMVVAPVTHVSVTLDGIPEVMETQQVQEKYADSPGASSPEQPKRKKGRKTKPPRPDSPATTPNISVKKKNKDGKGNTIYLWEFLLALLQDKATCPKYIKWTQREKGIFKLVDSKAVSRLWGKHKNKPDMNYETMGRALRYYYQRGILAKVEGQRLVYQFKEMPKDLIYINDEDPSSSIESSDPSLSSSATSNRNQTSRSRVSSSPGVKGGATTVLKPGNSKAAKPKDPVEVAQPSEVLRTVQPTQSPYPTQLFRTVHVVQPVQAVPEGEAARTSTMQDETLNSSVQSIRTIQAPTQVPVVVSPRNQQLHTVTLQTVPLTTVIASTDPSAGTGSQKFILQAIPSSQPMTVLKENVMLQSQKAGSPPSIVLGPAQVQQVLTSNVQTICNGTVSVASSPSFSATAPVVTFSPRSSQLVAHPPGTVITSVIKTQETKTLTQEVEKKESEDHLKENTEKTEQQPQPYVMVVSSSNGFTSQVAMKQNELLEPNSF
SPIB, sequence (Q01892 whole entry): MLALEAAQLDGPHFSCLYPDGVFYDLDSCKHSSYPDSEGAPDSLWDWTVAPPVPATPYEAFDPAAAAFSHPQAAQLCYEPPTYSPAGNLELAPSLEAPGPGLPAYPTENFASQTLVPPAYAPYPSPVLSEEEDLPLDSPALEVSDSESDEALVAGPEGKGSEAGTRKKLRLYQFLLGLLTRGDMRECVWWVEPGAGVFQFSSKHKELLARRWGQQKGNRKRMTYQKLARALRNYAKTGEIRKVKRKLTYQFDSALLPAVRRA
ELF4, sequence (Q99607 whole entry): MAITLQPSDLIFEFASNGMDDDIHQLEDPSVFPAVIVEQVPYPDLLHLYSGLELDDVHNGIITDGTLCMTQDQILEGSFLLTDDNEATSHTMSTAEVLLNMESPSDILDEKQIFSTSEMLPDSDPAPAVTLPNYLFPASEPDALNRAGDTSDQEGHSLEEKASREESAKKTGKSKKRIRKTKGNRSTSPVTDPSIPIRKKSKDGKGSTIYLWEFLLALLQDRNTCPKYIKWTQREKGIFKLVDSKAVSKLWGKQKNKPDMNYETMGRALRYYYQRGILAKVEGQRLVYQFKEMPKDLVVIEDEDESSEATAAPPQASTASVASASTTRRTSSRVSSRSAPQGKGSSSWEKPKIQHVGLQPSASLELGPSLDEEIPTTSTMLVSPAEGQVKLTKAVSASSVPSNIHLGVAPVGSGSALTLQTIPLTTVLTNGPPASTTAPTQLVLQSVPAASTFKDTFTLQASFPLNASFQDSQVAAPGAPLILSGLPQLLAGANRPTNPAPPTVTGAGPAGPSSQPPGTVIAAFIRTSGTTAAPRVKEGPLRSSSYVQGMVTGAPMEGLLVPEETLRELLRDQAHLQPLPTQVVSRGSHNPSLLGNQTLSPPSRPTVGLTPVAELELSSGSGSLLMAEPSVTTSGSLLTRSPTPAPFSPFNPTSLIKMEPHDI
ETV5, sequence (P41161 whole entry): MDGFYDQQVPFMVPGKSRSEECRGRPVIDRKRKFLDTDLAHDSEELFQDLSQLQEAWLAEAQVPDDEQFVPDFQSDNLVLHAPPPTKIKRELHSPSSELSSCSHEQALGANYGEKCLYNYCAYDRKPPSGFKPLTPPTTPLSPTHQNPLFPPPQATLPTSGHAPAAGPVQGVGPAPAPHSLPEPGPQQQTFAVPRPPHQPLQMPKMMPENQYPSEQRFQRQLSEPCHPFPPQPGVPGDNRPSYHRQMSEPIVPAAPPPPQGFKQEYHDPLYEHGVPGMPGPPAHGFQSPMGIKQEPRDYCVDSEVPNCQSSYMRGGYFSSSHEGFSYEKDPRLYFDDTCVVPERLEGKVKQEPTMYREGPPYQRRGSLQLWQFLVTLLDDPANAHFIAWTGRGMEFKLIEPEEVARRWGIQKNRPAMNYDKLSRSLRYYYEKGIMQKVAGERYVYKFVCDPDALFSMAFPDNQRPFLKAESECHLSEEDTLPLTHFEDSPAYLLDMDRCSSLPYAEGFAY
CRX, sequence (O43186 whole entry): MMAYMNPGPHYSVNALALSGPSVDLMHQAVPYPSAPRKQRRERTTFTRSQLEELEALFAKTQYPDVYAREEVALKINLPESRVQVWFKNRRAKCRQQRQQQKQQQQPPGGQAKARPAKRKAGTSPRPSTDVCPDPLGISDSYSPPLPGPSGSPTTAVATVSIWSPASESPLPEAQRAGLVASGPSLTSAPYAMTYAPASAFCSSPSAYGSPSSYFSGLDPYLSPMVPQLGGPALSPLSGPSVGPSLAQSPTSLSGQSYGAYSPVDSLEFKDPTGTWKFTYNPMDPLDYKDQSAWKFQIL
HSF1, sequence (Q00613 whole entry): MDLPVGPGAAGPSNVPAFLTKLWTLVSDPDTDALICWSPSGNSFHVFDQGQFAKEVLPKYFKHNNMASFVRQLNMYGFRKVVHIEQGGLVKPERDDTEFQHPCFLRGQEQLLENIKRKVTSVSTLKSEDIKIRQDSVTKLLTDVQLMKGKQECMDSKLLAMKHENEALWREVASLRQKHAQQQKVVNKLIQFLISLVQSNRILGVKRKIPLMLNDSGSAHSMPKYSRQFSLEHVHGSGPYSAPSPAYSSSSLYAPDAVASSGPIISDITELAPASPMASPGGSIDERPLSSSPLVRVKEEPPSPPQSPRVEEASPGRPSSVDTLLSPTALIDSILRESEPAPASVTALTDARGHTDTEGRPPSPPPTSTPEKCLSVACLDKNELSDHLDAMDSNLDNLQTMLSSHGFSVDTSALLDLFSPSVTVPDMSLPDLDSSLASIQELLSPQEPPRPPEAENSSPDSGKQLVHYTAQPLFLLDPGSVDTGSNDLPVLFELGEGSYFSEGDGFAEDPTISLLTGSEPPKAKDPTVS

With TTACCG, the binding signal in the assay with FLI1 was 1.16 fold enrichment (6-mer frequency, TF over GST control); with ELK1, 1.16 fold enrichment (6-mer frequency, TF over GST control); with GABPA, 1.12 fold enrichment (6-mer frequency, TF over GST control); with ERG it was 1.2 fold enrichment (6-mer frequency, TF over GST control); with ELF1 it was 1.11 fold enrichment (6-mer frequency, TF over GST control); with EHF, 1.24 fold enrichment (6-mer frequency, TF over GST control). The binding signal in the assay with SPI1 was 1.17 fold enrichment (6-mer frequency, TF over GST control); with SPIB it was 1.15 fold enrichment (6-mer frequency, TF over GST control); with ELK3, 1.18 fold enrichment (6-mer frequency, TF over GST control); with FEV it was 1.26 fold enrichment (6-mer frequency, TF over GST control); with ETV5 it was 1.23 fold enrichment (6-mer frequency, TF over GST control); with HSF1, 1.25 fold enrichment (6-mer frequency, TF over GST control). In addition, the binding signal was 1.16 fold enrichment (6-mer frequency, TF over GST control) in the assay with SPIC; 1.13 fold enrichment (6-mer frequency, TF over GST control) with ELF4; 1.16 fold enrichment (6-mer frequency, TF over GST control) with ELK4; 1.12 fold enrichment (6-mer frequency, TF over GST control) with ETV2; 1.2 fold enrichment (6-mer frequency, TF over GST control) with ELF3; 1.74 fold enrichment (6-mer frequency, TF over GST control) with CRX. Also, the binding signal with ETV1 is 1.14 fold enrichment (6-mer frequency, TF over GST control).
